Assay outcomes (PubChem BioAssay)
CCT chaperon mod: High-Throughput Screening for Modulators of Cytosolic Chaperonin Activity; purified chaperonin ATPase assay, HTRF ADP detection, 30 min; activity change, % (no concentration beside the values), hits read low; 360,000 tested, 0.3% active; in the data active = activity change below about -30%; note: % is set by controls: 0 for no effect and ±100 for the full control effect
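Enzyme 40 or 20 nM (batch-dependent) in Tris pH 7.4/KCl/MgCl2/DTT; cpd 76 uM single point; ATP 10 uM; 30 min 37 °C; Transcreener ADP HTRF detection, 30 min RT; ratio 665/615.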
TDP-43 yeast inh: qHTS of TDP-43 Inhibitors; 410,000 tested, 1.8% active; TDP-43 expressing yeast growth rescue, BacTiter-Glo, 24 h; Potency, µM (titrated, usually from 46.1 µM), for inactives: top-dose growth rescue (activation), hits mostly activators; note: potency is the fitted concentration of half-maximal effect; % of control where 0% means no effect; nearly all actives have a fitted effect of over 50% in size
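In this qHTS, compounds that restore growth of yeast expressing TDP-43 appear as activators. Cells (OD600=0.02, galactose medium, raffinose-pregrown) are incubated with compound 24 hr at 30 deg C and growth is quantified by BacTiter-Glo.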
aSyn yeast inh: qHTS of alpha-syn Inhibitors. Potency, µM (titrated, usually from 46.1 µM), inactives show at the top dose growth rescue (activation), most hits filed as activators. Yeast expressing alpha-synuclein, growth rescue, BacTiter-Glo, 24 h. 370,000 tested, 0.14% active; note: potency is the fitted concentration of half-maximal effect; % of control where 0% means no effect; nearly all actives have a fitted effect of over 65% in size
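Galactose-induced alpha-syn yeast (OD600=0.02, raffinose-pregrown) + pinned cpd, 24 hr, 30 deg C; growth by BacTiter-Glo luminescence. Growth restoration scores as activation.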
FUS yeast rescue: qHTS for Suppressors of FUS Proteinopathy: Primary screen using FUS-linked yeast assay | S. cerevisiae FUS-expressing, growth rescue, OD600, 24 h | 390,000 tested, 0.24% active | AID 1347120, 2019 | Potency, µM (doses to about 76.6 µM), most hits filed as activators;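 note: potency is the fitted concentration of half-maximal effect; plate controls were DMSO vehicle for no effect and reference control for full effect; nearly all actives have a fitted effect of over 55% in size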
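Restored growth of FUS-toxic S. cerevisiae, read as 600 nm absorbance after 24 h at 30C in galactose medium (starting OD 0.005). Controls CP55940 and DMSO.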
Abeta rescue: qHTS for compounds that reverse cellular toxicity of Amyloid beta (A-beta) peptide in yeast: Primary Screen; Potency, µM (highest dose often 46.1 µM), usual class: activators; 410,000 tested, 0.063% active; yeast expressing A-beta42, growth rescue, OD600, 48 h; response scale: 0% DMSO, 100% iron-clioquinol control; AID 1347071, 2019; note: potency is the fitted concentration of half-maximal effect; nearly all actives have a fitted effect of over 55% in size
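Yeast growth medium received pinned compounds, then yeast cells expressing toxic A-beta were added; plates incubated at 30 C for 48 hr. Growth read as absorbance at 600 nm, normalized to DMSO and equimolar FeCl3 plus clioquinol controls.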
Mm-Cpn inhibitor: Inhibitors of TCP-1 ring complex (TRiC) of Methanococcus maripaludis (MmCpn): qHTS | purified Mm-Cpn ATPase, ADP Transcreener TR-FRET | Potency, µM (series often up to 76.9 µM), for inactives: at the highest dose activity, negative = inhibition, actives largely listed as inhibitors | 330,000 tested, 0.031% active | AID 504842, 2011; note: potency is the fitted concentration of half-maximal effect; % is set by controls: 0 for no effect and ±100 for the full control effect; nearly all actives have a fitted effect of over 80% in size
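ATP (10 uM final) was added to archaeal chaperonin (25 nM final) after 10 min exposure to test compound at 37°C; after 30 min further incubation, ADP was detected by competitive TR-FRET.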
The depositor's hits bear a star; ! = not confirmed by another sample. This is a sample that favours compounds with a hit; in the whole collection about 2.3% have one here. Unless noted, calls come from the whole dose curve; as a rule, active = well fitted curve in the direction sought with a large enough effect; inconclusive = small, poorly fitted or top-dose-only effect, or another doubt; inactive = no such curve, though single readings can be large; an effect the other way counts as inactive or inconclusive.

Screening Cc1ccc(C)c(N2CCN(C(=O)C3CCCN(c4ncnc5c4nc4n5CCCCC4)C3)CC2)c1 (stereo not given) returned CCT chaperon mod -2, TDP-43 yeast inh 25µM*, aSyn yeast inh 2%, FUS yeast rescue inconclusive, Abeta rescue inactive and Mm-Cpn inhibitor 3%.
Screening COc1cc2c(NC3CCN(C)CC3)nc(N3CCN(C)CC3)nc2cc1OCCCN(C)C returned aSyn yeast inh -18%.
Screening Fc1ccc(Br)cc1C1C=C(c2ccc(Br)cc2)Nc2nnnn21 (stereo not given) returned TDP-43 yeast inh inconclusive, FUS yeast rescue inactive and Abeta rescue inactive.
`COc1ccc(/C=C/C(=O)NC(=S)NNC(=O)c2ccco2)cc1` gave CCT chaperon mod 0, TDP-43 yeast inh inconclusive, aSyn yeast inh 24%, FUS yeast rescue inactive, Abeta rescue 7.1µM* and Mm-Cpn inhibitor 0%.
Cc1ccc2nc(CN3CCN(S(=O)(=O)c4ccc(F)cc4)CC3)oc2c1 was read as TDP-43 yeast inh 16µM*, FUS yeast rescue inactive and Abeta rescue inactive.
For CC(=O)Nc1ccc(NC(=O)C2(C)Cc3c(-c4cccc(C(F)(F)F)c4)ccnc3O2)cc1 (stereo not given) the results were CCT chaperon mod -1, TDP-43 yeast inh 18%, aSyn yeast inh 24%, FUS yeast rescue inactive and Abeta rescue inactive.
Screening Cc1nc(-c2ccccn2)nc(SCC(=O)c2ccc(F)cc2)c1Cl returned CCT chaperon mod -3, TDP-43 yeast inh 11µM*, aSyn yeast inh inconclusive, FUS yeast rescue inactive, Abeta rescue inactive and Mm-Cpn inhibitor -2%.
For O=C(CSc1ccc(-c2nc3ccccc3[nH]2)cn1)N1CCN(C(=O)c2ccco2)CC1 the results were CCT chaperon mod -2, TDP-43 yeast inh 0%, aSyn yeast inh 0%, FUS yeast rescue 14µM*, Abeta rescue inactive and Mm-Cpn inhibitor -6%.
CCCC(=O)Nc1nc2ccc(C(=O)OCC)cc2s1 was read as CCT chaperon mod 1, TDP-43 yeast inh 4%, aSyn yeast inh 2%, FUS yeast rescue inactive, Abeta rescue inactive and Mm-Cpn inhibitor -15%.
`CCOC(=O)c1cc2c(C)n(-c3ccc(C)cc3)c(C)c2ccc1=O` gave CCT chaperon mod -2, TDP-43 yeast inh 20µM*, aSyn yeast inh -3%, FUS yeast rescue inactive, Abeta rescue inactive and Mm-Cpn inhibitor -8%.
Screening O=C(/C=C/c1ccc(F)cc1)N1CCCc2ccccc21 returned CCT chaperon mod 1, TDP-43 yeast inh 18µM*, aSyn yeast inh 3%, FUS yeast rescue inactive, Abeta rescue inactive and Mm-Cpn inhibitor 0%.
COc1cc([N+](=O)[O-])cc(/C=N/NC(=O)C(C)Nc2ccccc2C)c1O (stereo not given) was read as CCT chaperon mod 0, TDP-43 yeast inh 20µM*, aSyn yeast inh 2%, Abeta rescue inactive and Mm-Cpn inhibitor 0%.
CCOC(=O)C1=CN(Cc2cccc(F)c2)S(=O)(=O)NC1c1ccc(F)c(Cl)c1 (stereo not given) was read as CCT chaperon mod 0, TDP-43 yeast inh 10%, aSyn yeast inh 4%, FUS yeast rescue inactive, Abeta rescue inactive and Mm-Cpn inhibitor 0%.
`Brc1c(-c2ccccc2)nc2n1Cc1ccccc1-2` gave CCT chaperon mod 4, TDP-43 yeast inh 13µM*, aSyn yeast inh inconclusive, FUS yeast rescue inactive, Abeta rescue inactive and Mm-Cpn inhibitor 2%.
Screening COc1ccc(C(=O)OCn2nnc3ccccc3c2=O)cc1 returned CCT chaperon mod 2, TDP-43 yeast inh 18µM*, aSyn yeast inh inconclusive, FUS yeast rescue inactive, Abeta rescue inactive and Mm-Cpn inhibitor -1%.
`O=C1c2ccccc2C(=O)N1c1cccc(-c2csc(Nc3ccc4c(c3)OCO4)n2)c1` gave Mm-Cpn inhibitor -1%.
Screening C(=C\c1nc(-c2cccnc2)no1)/c1ccccc1 returned CCT chaperon mod -6, TDP-43 yeast inh 2.2µM*, aSyn yeast inh -7%, FUS yeast rescue inactive, Abeta rescue inactive and Mm-Cpn inhibitor -14%.
